Bioassay records deposited in PubChem by National Center for Advancing Translational Sciences (NCATS).
This is a sample that favours compounds with a hit; in the whole collection about 2.1% have one here.
p53 reactivation = restores transcriptional activity of mutant p53; actives 0.063% (n = 320,000); H1299 p53-A138V BP100-luciferase reporter, luminescence, 24 h; AID 504706; Potency, µM (series often up to 92.2 µM), most hits filed as activators; further: nearly all actives have a fitted effect of over 45% in size
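H1299 (p53-null), stable ts p53-A138V + BP100-Luc; 1000 cells/well, Opti-MEM/10% FBS; cpd 4 pt, 1:5; 24 h, 37 deg C, 5% CO2; detection reagent 10 min RT; luminescence.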
uPA surface inh = inhibitors of cell surface uPA generation; AID 540303; actives 0.31% (n = 330,000); Potency, µM (series often up to 38.3 µM), usual class: inhibitors; cell surface uPA generation assay, qHTS; active means well fitted inhibition curve with a large enough effect; tested in mouse RAW 264.7 cells; further: nearly all actives have a fitted effect of over 55% in size
B2AR arrestin = beta2AR (human) beta-arrestin recruitment activity | Potency, µM (titrated, usually from 46.1 µM), hits mostly activators | AID 492947 | beta-arrestin recruitment to beta2AR, cell-based reporter | P07550 | actives 0.02% (n = 330,000); further: nearly all actives have a fitted effect of over 65% in size
Giardia killer = kills Giardia lamblia | Giardia lamblia trophozoite viability | actives 0.15% (n = 340,000) | activity change, % at 7.66 µM, hits read low; in the data active means activity change below about -80%;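 further: parasites exposed to compound for two days anaerobically before the ATP read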
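Trophozoites 100 cells/well + cpd; 48 hrs, 37 deg C, anaerobic. ATPLite 1-Step added, 15-30 min RT, luminescence read (ATP-based viability).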
ClpP mod = qHTS Assay for Activators of ClpP; Potency, µM (titrated, usually from 57.5 µM); actives 1.9% (n = 340,000); purified B. subtilis ClpP, FRET peptide cleavage, 20 min; active means well fitted falling curve with a large enough effect; further: the source files actives as falling curves though it sought activators and does not explain the sign; nearly all actives have a fitted effect of over 65% in size
Target sequence (P80244 whole entry, looked up): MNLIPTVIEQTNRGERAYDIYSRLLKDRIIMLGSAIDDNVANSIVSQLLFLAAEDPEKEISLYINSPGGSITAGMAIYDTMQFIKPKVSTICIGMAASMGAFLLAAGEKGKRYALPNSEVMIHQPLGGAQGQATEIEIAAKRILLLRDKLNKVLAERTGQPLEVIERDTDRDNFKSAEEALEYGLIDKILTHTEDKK
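FRET quenching reversal measured ClpP activation: 10 microg/mL B. subtilis ClpP at pH 8 with the FRET-FV decapeptide, read at 430 nm after 320 nm excitation. The 20-min minus 0-min signal was scaled between DMSO/no-enzyme wells and ADEP (5.8 microM final).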
Mito fusion yeast = blocks mitochondrial division or promotes mitochondrial fusion; S. cerevisiae fusion-defective mutant growth rescue, CellTiterGlo 48 h; Potency, µM (doses to about 46.1 µM), actives largely listed as activators; actives 0.23% (n = 320,000); further: nearly all actives have a fitted effect of over 45% in size
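Compounds are tested for their ability to restore growth of mitochondrial fusion-defective yeast strains at non-permissive 37C in YPEG medium over 48 hours. Viability is quantified by luciferase luminescence.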
ClpP inh valid = Bacillus subtilis ClpP inhibition, validated hit; shares compounds with ClpP mod; purified B. subtilis ClpP, FRET-FV substrate cleavage, 20 min; Potency, µM (titrated, usually from 57.5 µM), actives largely listed as inhibitors; actives 40% (n = 470); AID 743245; further: nearly all actives have a fitted effect of over 70% in size
Hits are given with their value; 0 = inactive; - = no result shown. Unless noted, the call rests on the fitted dose curve; in most records, active means well fitted curve in the direction sought with a large enough effect; inconclusive means small, poorly fitted or top-dose-only effect, or another doubt; inactive means no such curve, though single readings can be large; an effect the other way counts as inactive or inconclusive.

SMILES	p53 reactivation	uPA surface inh	B2AR arrestin	Giardia killer	ClpP mod	Mito fusion yeast	ClpP inh valid
Cc1ccccc1C(=O)Nc1cc(-c2ccc(Cl)cc2)nn1-c1ccccc1	-	-	-	-	0	-	0
CCCNC(=O)c1cnn2c(C)c(Cc3c(C)cc(C)cc3C)c(C)nc12	-	-	-	-	10µM	-	0
CCOC(=O)[C@]12Cc3c(cc(OC)c(OC)c3OC)[C@H]1N(C1CCCCC1)C(=O)c1ccccc12	-	-	-	-	0	-	-
CCOP(=O)(OCC)C(NC(=O)c1ccccc1C)C(Cl)(Cl)Cl (configuration not stated)	0	0	0	0	0	0	-
COc1ccc(S(=O)(=O)NC(CC(=O)N2CCC3(CC2)OCCO3)c2ccco2)cc1 (configuration not stated)	0	0	0	0	2.8µM	0	0
